Reference: PubChem BioAssay (NCI)
About 79,000 compounds went through this panel and 15% of them were active in at least one assay; those are over-represented in the sample as a whole. Active and inactive are the calls of the source. No stated cut-off is given here; in the data, active means growth inhibition above about 70%; inactive means the rest.

Columns and labels:
[1] = NCI Yeast Anticancer Drug Screen. Data for the rad52 strain (AID 147);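 further: 0% = growth of vehicle-treated control cultures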; conditions: S. cerevisiae rad52 mutant growth inhibition, hits give high values
Summary of the method: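 Compounds are applied to a genetically defined yeast strain lacking normal DNA damage repair, and inhibition of growth is expressed relative to cultures given vehicle only.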

[2] = NCI Yeast Anticancer Drug Screen. Data for the wt1 strain (AID 149);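 further: 0% = growth of vehicle-treated wt1 cultures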; conditions: S. cerevisiae wt1 strain (SPY 50644) growth inhibition, hits give high values
Summary of the method: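 wt1 strain grown with compound or vehicle; inhibition taken from the growth difference.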

[3] = NCI Yeast Anticancer Drug Screen. Data for the rad50EPP+ strain (AID 151);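 further: 0% = growth of vehicle-treated control cultures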; conditions: S. cerevisiae rad50 mutant strain, hits give high values
Summary of the method: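 Compounds were applied to the rad50EPP+ yeast strain, which bears a defined DNA repair alteration, and growth inhibition was determined relative to vehicle-treated cultures.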

[4] = NCI Yeast Anticancer Drug Screen. Data for the mgt1 strain (AID 153); conditions: S. cerevisiae mgt1 mutant growth inhibition, hits give high values
Summary of the method: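 Strain: mgt1 yeast, one of a set carrying defined DNA damage repair or cell cycle control alterations. Compound-treated growth compared with vehicle.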

[5] = NCI Yeast Anticancer Drug Screen. Data for the rad50 strain (AID 155);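 further: 0% = growth of vehicle-only cultures of the same strain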; conditions: S. cerevisiae rad50 strain growth inhibition, hits give high values
Summary of the method: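 DNA repair mutant yeast, compound exposure, growth read-out; inhibition is taken relative to vehicle.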

[6] = NCI Yeast Anticancer Drug Screen. Data for the mec2-1 strain (AID 157); conditions: S. cerevisiae mec2-1 strain, hits give high values
Summary of the method: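 Strain: mec2-1 (DNA repair/cell cycle alteration). Compound exposure, then growth measured; inhibition expressed relative to vehicle.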

[7] = NCI Yeast Anticancer Drug Screen. Data for the rad14 strain (AID 159);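 further: 0% = growth of vehicle-treated control cultures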; conditions: S. cerevisiae rad14 strain growth inhibition, hits give high values
Summary of the method: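 DNA repair-defective yeast, compound-exposed; % growth inhibition derived by comparison with vehicle-treated controls.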

[8] = NCI Yeast Anticancer Drug Screen. Data for the sgs1 mgt1 strain (AID 161);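 further: 0% = growth of cultures given vehicle only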; conditions: S. cerevisiae sgs1 mgt1 strain, hits give high values
Summary of the method: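 Read-out: growth inhibition vs vehicle controls. Cells: mutant yeast strain deficient in DNA damage repair.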

[9] = NCI Yeast Anticancer Drug Screen. Data for the CLN2oe strain (AID 163);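 further: 0% = growth of vehicle-only control cultures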; conditions: S. cerevisiae CLN2oe strain, hits give high values
Summary of the method: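 Growth of a genetically modified yeast strain is measured after compound exposure and compared with cultures given vehicle alone.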

[10] = NCI Yeast Anticancer Drug Screen. Data for the cln2 rad14 strain (AID 165);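 further: 0% = growth equal to vehicle treated cultures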; conditions: S. cerevisiae cln2 rad14 strain, hits give high values
Summary of the method: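 Compounds are applied to the cln2 rad14 yeast strain, and growth is then compared with that of vehicle-treated cultures to give inhibition.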

[11] = NCI Yeast Anticancer Drug Screen. Data for the bub3 strain (AID 167); conditions: S. cerevisiae bub3 mutant strain, hits give high values
Summary of the method: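 In this screen, a yeast mutant lacking normal mitotic checkpoint function is challenged with compound. Relative growth versus vehicle gives the inhibition value.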

[12] = NCI Yeast Anticancer Drug Screen. Data for the wt2 strain (AID 169);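 further: 0% = growth of vehicle-treated yeast cultures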; conditions: S. cerevisiae wt2 strain growth inhibition, hits give high values
Summary of the method: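 This strain belongs to a panel of yeast strains with defined genetic alterations in DNA damage repair or cell cycle control. Compounds are applied, and growth inhibition is measured against vehicle-treated cultures.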

[13] = NCI Yeast Anticancer Drug Screen. Data for the mlh1 strain (AID 171);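 further: 0% = growth of vehicle-treated control cultures of the same strain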; conditions: S. cerevisiae mlh1 strain growth inhibition, hits give high values
Summary of the method: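 Growth of the mutant yeast strain after compound exposure, expressed as inhibition relative to vehicle-only controls.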

[14] = NCI Yeast Anticancer Drug Screen. Data for the sgs1 strain (AID 173);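 further: 0% = growth of vehicle-only control cultures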; conditions: S. cerevisiae sgs1 mutant, hits give high values
Summary of the method: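 Growth of a yeast strain bearing a defined genetic alteration is measured after compound treatment. Inhibition is expressed relative to vehicle-only controls.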

[15] = NCI Yeast Anticancer Drug Screen. Data for the mlh1 rad18 strain (AID 175); conditions: S. cerevisiae mlh1 rad18 strain growth inhibition, hits give high values
Summary of the method: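 Read-out is yeast growth inhibition, calculated against vehicle-only controls. The compound was applied to a strain engineered with DNA damage repair alterations.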

[16] = NCI Yeast Anticancer Drug Screen. Data for the rad18 strain (AID 177); conditions: S. cerevisiae rad18 mutant growth inhibition, hits give high values
Summary of the method: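 Growth of the mutant yeast strain after compound exposure, normalised to vehicle-only cultures.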

[17] = at 5.0 µM (retest, dose inferred, filed as 0.5)
[18] = at 50.0 µM (retest, dose inferred, filed as 5.0)

Measured: growth inhibition

O=C(COc1ccc(Cl)cc1Cl)NO
active: [3]; at 100.0 µM 79% | [5]; at 50.0 µM 96.5% | [5]; at 100.0 µM 77% | [6]; at 50.0 µM 98.4% | [6]; at 100.0 µM 98% | [7]; at 100.0 µM 98% | [11]; at 50.0 µM 88% | [11]; at 100.0 µM 74% | [14]; at 100.0 µM 98%
inactive: [1]; at 1.2 µM -5% | [1]; at 3.7 µM 0% | [1]; at 11.0 µM 8% | [1]; at 33.0 µM 28% | [1]; at 100.0 µM 69% | [2]; at 1.2 µM -6% | [2]; at 3.7 µM -7% | [2]; at 11.0 µM -10% | [2]; at 33.0 µM -1% | [2]; at 100.0 µM 66% | [3]; at 1.2 µM -5% | [3]; at 3.7 µM 0% | [3]; at 11.0 µM 12% | [3]; at 33.0 µM 35% | [4]; at 1.2 µM -5% | [4]; at 3.7 µM -5% | [4]; at 11.0 µM -5% | [4]; at 33.0 µM 4% | [4]; at 100.0 µM 58% | [5]; at 1.2 µM -4% | [5]; at 3.7 µM -4% | [5]; [17] -138% | [5]; at 11.0 µM 10% | [5]; at 33.0 µM 50% | [5]; [18] 46% | [6]; at 1.2 µM 1% | [6]; at 3.7 µM -1% | [6]; [17] -46% | [6]; at 11.0 µM 11% | [6]; at 33.0 µM 43% | [6]; [18] -14% | [7]; at 1.2 µM -1% | [7]; at 3.7 µM 3% | [7]; at 11.0 µM 7% | [7]; at 33.0 µM 46% | [8]; [17] -58% | [8]; [18] 15% | [8]; at 50.0 µM 59.1% | [9]; at 1.2 µM -3% | [9]; at 3.7 µM -2% | [9]; at 11.0 µM 1% | [9]; at 33.0 µM 14% | [9]; at 100.0 µM 63% | [10]; [17] -60% | [10]; [18] -22% | [10]; at 50.0 µM 30.5% | [11]; at 1.2 µM -9% | [11]; at 3.7 µM -9% | [11]; [17] -67% | [11]; at 11.0 µM 2% | [11]; at 33.0 µM 24% | [11]; [18] 10% | [12]; at 1.2 µM -3% | [12]; at 3.7 µM -2% | [12]; at 11.0 µM -4% | [12]; at 33.0 µM -1% | [12]; at 100.0 µM 50% | [13]; at 1.2 µM 5% | [13]; at 3.7 µM -9% | [13]; at 11.0 µM -2% | [13]; at 33.0 µM 9% | [13]; at 100.0 µM 65% | [14]; at 1.2 µM -3% | [14]; at 3.7 µM 1% | [14]; at 11.0 µM 3% | [14]; at 33.0 µM 48% | [15]; [17] -118% | [15]; [18] -32% | [15]; at 50.0 µM 67.1%

Br[Se]c1ccccn1
active: [1]; at 11.0 µM 97% | [1]; at 33.0 µM 99% | [1]; at 100.0 µM 98% | [2]; at 33.0 µM 99% | [2]; at 100.0 µM 99% | [3]; at 11.0 µM 98% | [3]; at 33.0 µM 99% | [3]; at 100.0 µM 98% | [4]; at 11.0 µM 79% | [4]; at 33.0 µM 99% | [4]; at 100.0 µM 99% | [5]; at 3.7 µM 91% | [5]; at 11.0 µM 97% | [5]; at 33.0 µM 98% | [5]; [18] 99% | [5]; at 50.0 µM 99.5% | [5]; at 100.0 µM 98% | [6]; at 11.0 µM 89% | [6]; at 33.0 µM 99% | [6]; [18] 100% | [6]; at 50.0 µM 99.8% | [6]; at 100.0 µM 99% | [7]; at 11.0 µM 99% | [7]; at 33.0 µM 99% | [7]; at 100.0 µM 99% | [8]; [18] 99% | [8]; at 50.0 µM 99.6% | [9]; at 33.0 µM 99% | [9]; at 100.0 µM 99% | [10]; [18] 99% | [10]; at 50.0 µM 98.3% | [11]; [17] 75% | [11]; at 11.0 µM 93% | [11]; at 33.0 µM 98% | [11]; [18] 100% | [11]; at 50.0 µM 99.7% | [11]; at 100.0 µM 98% | [12]; at 11.0 µM 80% | [12]; at 33.0 µM 99% | [12]; at 100.0 µM 99% | [13]; at 11.0 µM 84% | [13]; at 33.0 µM 99% | [13]; at 100.0 µM 99% | [14]; at 11.0 µM 83% | [14]; at 33.0 µM 99% | [14]; at 100.0 µM 99% | [15]; [18] 99% | [15]; at 50.0 µM 99.7% | [16]; at 11.0 µM 96% | [16]; at 33.0 µM 98% | [16]; at 100.0 µM 98%
inactive: [1]; at 1.2 µM 2% | [1]; at 3.7 µM 53% | [2]; at 1.2 µM 2% | [2]; at 3.7 µM 10% | [2]; at 11.0 µM 58% | [3]; at 1.2 µM -9% | [3]; at 3.7 µM 59% | [4]; at 1.2 µM -3% | [4]; at 3.7 µM 12% | [5]; at 1.2 µM 5% | [5]; [17] 44% | [6]; at 1.2 µM 0% | [6]; at 3.7 µM 34% | [6]; [17] 29% | [7]; at 1.2 µM 5% | [7]; at 3.7 µM 36% | [8]; [17] -5% | [9]; at 1.2 µM -11% | [9]; at 3.7 µM 11% | [9]; at 11.0 µM 62% | [10]; [17] 9% | [11]; at 1.2 µM -2% | [11]; at 3.7 µM 20% | [12]; at 1.2 µM 1% | [12]; at 3.7 µM 14% | [13]; at 1.2 µM -1% | [13]; at 3.7 µM 22% | [14]; at 1.2 µM 0% | [14]; at 3.7 µM 23% | [15]; [17] 31% | [16]; at 1.2 µM 1% | [16]; at 3.7 µM 65%
